USP30 block = blocks human USP30 ubiquitin-rhodamine cleavage; 5.3% of 47,000 active; inhibition, % at 25 µM; Q70CQ3; purified USP30, Ub-rhodamine cleavage fluorescence
USP17 block = blocks human USP17 ubiquitin-rhodamine cleavage. purified USP17, Ub-rhodamine cleavage fluorescence, 3 h. inhibition, % at 50 µM. 6.5% of 47,000 active. AID 1645855
Target sequence (A8MUK1 whole entry, looked up): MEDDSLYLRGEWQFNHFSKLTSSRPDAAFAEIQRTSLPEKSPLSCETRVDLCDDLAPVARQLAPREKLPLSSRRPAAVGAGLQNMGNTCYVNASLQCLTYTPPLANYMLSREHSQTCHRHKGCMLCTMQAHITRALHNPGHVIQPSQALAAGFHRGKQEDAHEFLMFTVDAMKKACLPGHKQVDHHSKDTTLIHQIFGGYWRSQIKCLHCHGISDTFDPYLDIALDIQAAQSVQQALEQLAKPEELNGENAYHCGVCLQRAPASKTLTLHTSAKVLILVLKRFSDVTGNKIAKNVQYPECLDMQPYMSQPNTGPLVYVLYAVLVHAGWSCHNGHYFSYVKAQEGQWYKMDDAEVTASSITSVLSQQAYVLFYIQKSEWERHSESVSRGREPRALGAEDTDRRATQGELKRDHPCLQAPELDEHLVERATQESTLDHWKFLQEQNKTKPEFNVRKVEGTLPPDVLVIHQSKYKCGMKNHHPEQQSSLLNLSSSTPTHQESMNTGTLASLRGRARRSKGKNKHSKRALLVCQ
USP8 block = inhibitors of human USP8 deubiquitinase. P40818. purified USP8, Ub-rhodamine cleavage fluorescence, 30 min. inhibition, % at 20 µM. 4.2% of 47,000 active
An asterisk follows results filed as active; i = inactive; nt = no result shown. Rows were chosen to be rich in hits. Some 12% of all compounds tested hit in one or more screens of this group. No stated cut-off is given here; in the data, active means inhibition above about 30%; inactive means the rest.

SMILES	USP30 block	USP17 block	USP8 block
Cc1noc(NS(=O)(=O)c2ccc(NC(=O)CSc3ccc4ccccc4c3)cc2)c1C	10.9	52.2*	68.0*
COc1ccc(C(=O)O[C@H]2C[C@@]3(C)O[C@H]3[C@@H](OC(C)=O)[C@@]3(C)[C@@H](OC(C)=O)C[C@@](O)(C(C)C)[C@H]23)cc1OC	-2.9	-9.7	-8.1
COc1ccccc1OC(C)C(=O)Nc1cccc2ccc(C)nc12 (stereo unspecified)	18.5	11.4	7.6
COc1cccc(CC(=O)Nc2cnc(-c3ccc(Cl)cc3)nc2)c1	2.4	36.7*	79.0*
Cc1noc(-c2cccc(=O)n2CC(=O)Nc2cccc(Cl)c2)n1	4.4	2.4	9.8
Cc1cc(=O)[nH]c2cc(-c3ccccc3)nn12	38.5*	11.3	2.8
COc1cccc(NC(=O)C2CCCN(C(=O)Cc3c[nH]c4ccccc34)C2)c1 (stereo unspecified)	-1.4	9.5	17.8
Cn1c(N2CCCC(C(=O)Nc3cccc(F)c3)C2)cc(=O)n(C)c1=O (stereo unspecified)	-15.5	-10.9	-15.6
CC(=O)c1ccc(S(=O)(=O)N(Cc2ccc(C(=O)NC3CC3)cc2)C2CC2)cc1	30.1*	27.1	15.6
CC1(C)c2[nH]c3ccccc3c2C[C@@H]2C(=O)N(C3CCCCC3)CC(=O)N21	13.2	12.3	31.3*
COc1ccc(C)cc1NC(=O)C(Sc1nnc(C2CC2)n1Cc1ccccc1)c1ccccc1 (stereo unspecified)	36.9*	21.7	25.2
COc1ccc(-c2cc3nc(C)cc(Nc4ccc(F)cc4)n3n2)cc1OC	84.8*	-2.0	-5.1
CCN1CCCC1CNC(=O)Cc1nc(-c2ccc(OC)cc2)no1 (stereo unspecified)	nt	-1.4	-5.3
O=C(CN1C(=O)c2ccccc2C1=O)Nc1nc(-c2ccc(Br)cc2)cs1	46.9*	7.0	6.6
CC(=O)c1ccc(NS(=O)(=O)c2ccc3c(c2)OCC(=O)N3)cc1	18.7	7.2	14.4
COc1ccc(Cl)cc1NC(=O)Cn1c(=O)cc(C)c2c(C)nn(-c3ccccc3)c21	25.4	56.1*	2.1
Cc1ccc(C(=O)/C=C/c2ccc3c(c2)OCCO3)c(OCc2ccccc2)c1	-179.0	nt	-74.3
O=C(NCc1ccccc1)c1nc2c(s1)CCN(C(=O)c1cccnc1)CC2	-0.3	-31.7	-304.8
Cc1ccc(-n2ccn3c(CCC(=O)NCc4ccc(F)cc4)nnc3c2=O)cc1C	26.6	-1.4	67.0*
Nc1ncccc1C(=O)N1CC[C@@H]2[C@H]1CCCC(=O)N2Cc1ccc(F)cc1	8.5	-4.0	-2.4
O=C(NCc1cccc(F)c1)c1cc(OCc2ccccc2)nc2ccccc12	0.1	-1.0	-73.3
CCOC(=O)c1ccccc1NC(=O)Cc1c(C)n(C(=O)c2ccc(Cl)cc2)c2ccc(OC)cc12	-37.7	-5.3	-9.0
O=C(Oc1ccccc1Br)c1cc(-c2ccc3c(c2)OCCO3)on1	33.3*	20.6	51.7*
CCCc1cc(C2CCCN2S(=O)(=O)c2ccc3c(c2)OCCN3C(C)=O)no1 (stereo unspecified)	-0.4	-6.3	-10.0
O=C(COc1ccc(N2CC(C(=O)NCc3ccccc3)CC2=O)cc1)Nc1ccccc1Cl (stereo unspecified)	52.0*	56.0*	59.4*
SMILES	USP30 block	USP17 block	USP8 block
COc1ccc(-c2nnc(SCCC(C)=O)n2CCc2ccccc2)cc1	-9.4	7.7	0.0
Cc1nc(NC2CC2)sc1C(=O)NC1CCCC1	-49.1	1.5	0.8
COc1ccc2c(c1)CCc1c-2n[nH]c1C(=O)N1CCN(C)CC1	-6.1	3.3	-2.3
CCOC(=O)N1CCN(C(=O)Cc2csc(NC(=O)c3ccc4c(c3)OCO4)n2)CC1	-3.9	-1.1	-7.7
CCOc1ccc(S(=O)(=O)Nc2ccccc2Cc2ccccc2)cc1	14.6	14.6	21.8
O=C(Cn1nc2ccc(C(=O)NCc3ccccc3)cn2c1=O)Nc1ccc(F)cc1	8.2	11.6	17.5
O=C(CN1CCC2(CCC1=O)NC(=O)c1ccccc1O2)NC1CCCC1 (stereo unspecified)	23.9	6.4	27.1
Cc1ccc(-n2cc(-c3ccccc3)nc2S(=O)(=O)CC(=O)Nc2cccc(C)c2C)cc1	-40.4	-36.7	-78.2
O=C1CN(C(=O)CNc2ccccc2Oc2ccccc2)c2ccccc2N1	-74.1	-0.4	-13.8
COc1cc2c(cc1OC)-c1cc(Oc3ccc(Cl)cc3)nc(=O)n1CC2	-297.8	-56.4	-201.5
Cc1ccoc1C(=O)N1C[C@H](OCc2ccncc2)[C@H]2OCCC[C@H]21	5.2	-5.2	-5.4
COc1ccc(-c2cc(C(=O)NCC(=O)O)no2)cc1	-95.7	-0.1	-0.8
COc1ccc(-c2cc(-c3nnc(COC(=O)C4COc5ccccc5O4)o3)c3ccccc3n2)cc1OC (stereo unspecified)	-56.2	-35.1	-7.2
COc1ccc2c(c1)c1ncn(CCC3=CCCCC3)c(=O)c1n2C	31.2*	15.6	15.4
Cc1ccc2c(C)c(C(=O)Nc3ccc4c(c3)NC(=O)CO4)oc2c1C	-6.5	-2.8	14.9
Cn1cccc1C(=O)N1C[C@H](OCC2CCOCC2)[C@H]2COC[C@H]21	-16.7	-18.6	-60.1
COc1ccc(N2CCN(C(=O)c3csc4ccccc34)CC2)cc1	-0.6	-6.0	-9.1
O=C(COc1ccccc1)Nc1cnc(-c2ccccc2)nc1	-22.6	43.7*	-1.4
COc1ccc(NC(=O)N2CCCCCC2c2cccs2)cc1OC (stereo unspecified)	nt	1.7	3.1
O=C(C1CCOCC1)N1Cc2cc(Cl)ccc2OC2(CCOCC2)C1	-12.0	-0.1	-0.1
Cc1ccc(C(=O)Nc2cc(C#N)ccc2Sc2ccccc2)cc1	17.5	3.2	16.5
CC(=O)N1C[C@@H]2C[C@@]3(C)[C@H](CCCC[C@@H]13)N2S(=O)(=O)c1cccnc1	-2.8	0.3	-0.6
CC(=O)N1CCCc2cc(S(=O)(=O)CCC(=O)Nc3ccc(Br)c(C)c3)ccc21	-42.3	-6.3	7.9
CCNC(=O)N1CCC2(C1)c1ccccc1S(=O)(=O)N2Cc1ccc(OC)cc1 (stereo unspecified)	-8.2	-1.5	4.4
O=C(COc1ccc(F)cc1)Nc1cnc(-c2ccc(Cl)cc2)nc1	35.3*	74.3*	95.5*
SMILES	USP30 block	USP17 block	USP8 block
O=[N+]([O-])c1ccc(S(=O)(=O)NCCn2ccc3ccccc32)cc1	1.9	-18.5	-138.7
Cc1nc(C)c(-c2nc(-c3cccc(C(=O)NC(C)C)c3)no2)s1	-29.4	3.2	5.0
CC(C)OC(=O)CCCn1c(-c2ccccc2)cn2c3c(=O)n(C)c(=O)n(C)c3nc12	7.0	22.4	-56.6
O=C1Cc2ccccc2C(=O)N1c1ccc2c(c1)OCO2	-51.5	66.3*	81.5*
CC1(C)CC(=O)C2=C(C1)Nc1ccccc1N(C(=O)c1ccccc1)C2c1c(F)cccc1Cl (stereo unspecified)	-87.3	-28.2	-17.7
COc1ccc(C(=O)COC(=O)c2ccccc2NS(=O)(=O)c2ccc(O)c([N+](=O)[O-])c2)cc1	47.2*	73.6*	61.8*
CCC1CCCCN1Cc1nc2c(c(=O)n(C)c(=O)n2C)n1Cc1ccccc1F (stereo unspecified)	18.0	5.5	15.7
CN(C)c1nc(NCc2ccccc2)nc(Oc2ccc(=O)[nH]n2)n1	30.9*	8.9	0.0

Assay outcomes deposited in PubChem by Buhrlage Lab, Dana-Farber Cancer Institute and Novartis Institutes for BioMedical Research (Cambridge, Mass).
